Pf growth 48h: inhibits P. falciparum growth in the first generation, 48 h; P. falciparum luciferase growth in erythrocytes, 48 h; Potency, µM (series often up to 28.7 µM), without a hit: at the highest dose activity change, negative = inhibition, hits mostly inhibitors; 310,000 compounds, 5.9% hits; AID 504832; note: % is set by controls: 0 for no effect and ±100 for the full control effect
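Erythrocytes infected with P. falciparum carrying an integrated firefly luciferase reporter (2% hematocrit, 0.1% parasitemia final) were exposed to compounds in RPMI 1640 with 0.5% Albumax at 37 C, 5% CO2. Growth inhibition was scored as reduced luminescence.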
NS1 function inh: blocks influenza NS1 protein function | Potency, µM (titrated, usually from 46.1 µM), inactives show at the highest dose activity, positive = more growth | 270,000 compounds, 0.4% hits; calls by dose curve; note: actives are rising curves; nearly all actives have a fitted effect of over 50% in size
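Growth recovery, yeast-based: influenza A NS1 expressed in S. cerevisiae causes slow growth, and suppressors are detected by OD600. The parent strain without NS1 is used as positive control.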
SARS PLpro yeast: blocks SARS-CoV papain-like protease in a yeast assay; S. cerevisiae expressing SARS-CoV PLpro, growth rescue; Potency, µM (titrated, usually from 32.9 µM), inactives show at the highest dose activity, positive = growth rescue, hits mostly activators; 330,000 compounds, 0.19% hits; AID 485353; calls by dose curve; note: 0% is about no effect; nearly all actives have a fitted effect of over 55% in size
Pf growth 96h: P. falciparum growth inhibition at 96 hours. Potency, µM (highest dose often 28.7 µM), without a hit: at the highest dose activity change, negative = inhibition, actives largely listed as inhibitors. 320,000 compounds, 6.9% hits. AID 504834. P. falciparum luciferase reporter growth, 96 h; note: % is set by controls: 0 for no effect and ±100 for the full control effect
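Plates of compound plus infected erythrocytes (2% hematocrit, 0.05% parasitemia final) incubate 96 hours, 37 C, 5% CO2. Detection reagent added; reduced luminescence from the parasites' luciferase reporter flags inhibition.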
Active calls of the source: *; ? = inconclusive; . = no result given; [ ] = dose if it differs, or a comment. This is a sample that favours compounds with a hit; in the whole collection about 10% have one here. Unless noted, calls come from the whole dose curve; as a rule, active = well fitted inhibition curve with a large enough effect; inconclusive = small, poorly fitted or top-dose-only effect, or another doubt; inactive = no such curve, though single readings can be large or run the other way. Potency is the fitted concentration of half-maximal effect.

SMILES	Pf growth 48h	NS1 function inh	SARS PLpro yeast	Pf growth 96h
C=CCn1c(SCc2cc(=O)n3cc(C)ccc3n2)nnc1-c1ccc(F)cc1	-27%	-16%	5%	5.2µM*
O=C(NCc1ccco1)c1cc2ccc(O)cc2oc1=O	105%	-232%	-24%	.
C[C@H](CO)N1C[C@H](C)[C@@H](CN(C)S(=O)(=O)c2ccc(F)cc2)Oc2ccc(NC(=O)NC3CCCCC3)cc2C1=O	.	.	-1%	.
CC(OC(=O)c1ccc(Cl)cc1)C(=O)NCC1CCCCC1 (stereo not drawn)	-5%	.	-9%	21%
CCOC(=O)C1=C(O)c2ccccc2C(=O)/C1=C\c1ccc(C)cc1	2.9µM*	-38%	-34%	4.1µM*
O=C(Nc1ccncc1)c1ccc(Cl)c(S(=O)(=O)N2CCCCC2)c1	?	.	-8%	1.9µM*
CCOC(=O)N1CCN(CC(O)COc2ccccc2C(C)C)CC1 (stereo not drawn)	?	-15%	3%	?
CC(C)C[C@@]12C(=O)N(c3cccc(Br)c3)C(=O)N1[C@H](c1ccc(Cl)cc1)[C@@H]1C(=O)N(C3CCCCC3)C(=O)[C@@H]12	2.6µM*	.	0%	?
CCC(CO)Oc1cc(NCc2ccccc2F)c2ncn(C(C)C)c2c1 (stereo not drawn)	5.2µM*	.	-2%	4.7µM*
CCC(=NCCN1CCOCC1)c1c(O)n(-c2ccccc2C)c(=O)[nH]c1=O	9%	-7%	-1%	-2%[5.75 µM]
COc1cc(C(=O)Nc2ccc(NC(=O)c3cccc(Cl)c3)nc2)cc(OC)c1OC	2.6µM*	2%	11%	74%
N#CCSc1nc(Nc2ccc3c(c2)OCO3)c2ccccc2n1	?	-10%	1%	-5%
COc1ccc2c(C)c(CC(=O)N3C[C@H]4C[C@@H](C3)c3cccc(=O)n3C4)c(=O)oc2c1C	-1%	-7%	0%	?
O=[N+]([O-])c1ccc2c(c1)C(N1CCOCC1)/C(=C/COc1ccc3ccccc3c1Br)O2 (stereo not drawn)	6.6µM*	?	4%	?
N#CCCC(CCC#N)C1=NCCc2ccccc21	11%	0%	1%	28%
Cc1ccc(-c2c[n+]3c(n2-c2ccccc2)CCC3)cc1	1.5µM*	2%	0%	0.15µM*
Cc1cc(N)ccc1N1CCCC1	0.47µM*	6%	-9%	0.41µM*
CC[N+](CC)(CC#Cc1ccccc1)CC(=O)c1ccc(Cl)cc1	?	2%	8%	?
CCOC(=O)N1CCN(C(=O)CSc2ccccc2)CC1	.	-10%	9%	19%
CCC[C@@H]1C[C@@H](C(=O)NC(C(C)Cl)[C@H]2O[C@H](SC)[C@H](O)[C@@H](O)[C@H]2O)N(C)C1 (stereo partly drawn)	?	-6%	-1%	0.0033µM*
Cc1cccc(CSc2nnc(CCCCCNC(=O)OC(C)(C)C)o2)c1	9.3µM*	-32%	-2%	-9%
COC(=O)c1ccc(Oc2nc(SC)nc(N(C)C)n2)cc1	-22%	-6%	-1%	-15%
O=C(CCn1nnc2ccccc21)Nc1nnc(Cc2ccc(F)cc2)s1	-5%	6%	-2%	.
COc1ccc(C2SCCN2C(=S)Nc2cccc(Cl)c2)cc1 (stereo not drawn)	2.3µM*	-23%	8%	2.1µM*
COc1cc(CNCCSc2nnnn2C)cc(Br)c1OCc1ccccc1F	-3%	-4%	-2%	.
SMILES	Pf growth 48h	NS1 function inh	SARS PLpro yeast	Pf growth 96h
CC(NC(=O)COC(=O)CN1C(=O)C2CCCCC2C1=O)c1ccccc1 (stereo not drawn)	.	.	0%	.
CCOC(=O)N1CCN(C(=O)COC(=O)C2CCN(S(=O)(=O)c3c(C)c(C)cc(C)c3C)CC2)CC1	-8%	.	1%	8%
Cc1ccc(NC(=O)c2ccc(N/N=C/c3cccc(O)c3)c([N+](=O)[O-])c2)cc1	?	8%	2%	5.2µM*
COc1ccc2[nH]c(=O)c(CN(c3ccc(C)c(C)c3)S(C)(=O)=O)cc2c1	-21%	.	2%	6.6µM*
CCCCCCn1nc(C(=O)N(CCOC)c2c(N)n(CCCC)c(=O)[nH]c2=O)c2ccccc2c1=O	-87%	.	6%	-62%
O=C(Nc1cc([N+](=O)[O-])ccc1Cl)C(Sc1ccccc1)c1ccccc1 (stereo not drawn)	-6%	9%	-8%	7%
CCOc1ccc(S(=O)(=O)NCc2ccc3c(c2)OCO3)cc1	?	-41%	4%	?
CCc1ccc2c(c1)C1(NN=C(c3cccc4ccccc34)S1)C(=O)N2 (stereo not drawn)	2.9µM*	?	-5%	-21%

From PubChem BioAssay
